Experimental data published in PubChem BioAssay AID1159580 (chemical genetic matrix, 2015).
Screen size: about 5,500 compounds; about 2,000 (36%) were called active. About 18% were inconclusive and are not listed. Cut-off read from the data, not from the text of the source: active = normalized growth mostly below about 0.91 (no sharp cut-off); inconclusive = no clear call, values can overlap the other calls; inactive = mostly above about 0.92. The list shows a part of the results.

Test: chemical genetic growth profiling, strain panel (AID 1159580);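 note: tested at 20 µM; growth read once vehicle control cultures reached saturation at 30 °C; 1 = growth at the plate median or of vehicle wells; lower values mean less growth of the strain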
Conditions: S. cerevisiae deletion strains, growth OD

Measured: normalized growth

CCC(=O)c1ccc(-c2ccccc2)cc1
active: locus YCL061C, strain MRC1, active compounds read low 0.904 | locus YEL061C, strain CIN8, active compounds read low 0.895 | locus YHR030C, strain SLT2, active compounds read low 0.502 | locus YJR043C, strain POL32, active compounds read low 0.912 | locus YLR039C, strain RIC1, active compounds read low 0.765 | locus YLR085C, strain ARP6, active compounds read low 0.631 | locus YLR262C, strain YPT6, active compounds read low 0.727 | locus YNL153C, strain GIM3, active compounds read low 0.924 | locus YNL298W, strain CLA4 (second series), active compounds read low 0.821 | locus YOL006C, strain TOP1, active compounds read low 0.568 | locus YPR135W, strain CTF4, active compounds read low 0.58
inactive: locus YAL013W, strain DEP1, active compounds read low 0.948 | locus YBR229C, strain ROT2, active compounds read low 0.93 | locus YDL101C, strain DUN1, active compounds read low 0.918 | locus YDL134C, strain PPH21, active compounds read low 0.963 | locus YDR150W, strain NUM1, active compounds read low 0.899 | locus YGR078C, strain PAC10, active compounds read low 0.935 | locus YGR229C, strain SMI1, active compounds read low 0.978 | locus YHR087W, strain rtc3, active compounds read low 0.939 | locus YJR075W, strain HOC1, active compounds read low 0.912 | locus YLR058C, strain SHM2 (second series), active compounds read low 0.953 | locus YML094W, strain GIM5, active compounds read low 0.934 | locus YMR219W, strain ESC1, active compounds read low 0.957 | locus YMR263W, strain SAP30, active compounds read low 0.905 | locus YNL322C, strain KRE1, active compounds read low 0.968 | locus YNR030W, strain Alg12, active compounds read low 0.936 | locus YPL055C, strain LGE1, active compounds read low 0.831 | locus YPL241C, strain CIN2, active compounds read low 0.863
